Sampled rows, rich in hits. Any-hit rate of the full collection: about 7.1%.
SW480 rereplic – A quantitative high throughput screen for small molecules that induce DNA re-replication in SW480 colon adenocarcinoma cells; AID 624297, 2012; SW480 DNA re-replication, Hoechst DNA content imaging, 48 h; 340,000 tested, 1.8% active; Potency, µM (doses to about 46.1 µM), for the others: top-dose re-replication activation, most hits filed as activators; note: potency is the fitted concentration of half-maximal effect; % of control where 0% means no effect; nearly all actives have a fitted effect of over 55% in size
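First, 250 cells per well were seeded. Next, compound or vehicle (23 nL) was pinned in, plates sat 48 hr at 37 C. Finally Hoechst was added for 40 min before fluorescence scanning.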
IL1B secr inh – qHTS for Inhibitors of Inflammasome Signaling: IL-1-beta AlphaLISA Primary Screen | AID 743279, 2014 | 360,000 tested, 4.7% active | activity change, % at 57.5 µM | THP-1 LPS/ATP IL-1B secretion, AlphaLISA, 16 h; hits give low values; in the data active = activity change below about -50%; inconclusive = mostly about -30% to -49%; note: % is set by controls: 0 for no effect and ±100 for the full control effect
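THP-1 cells pretreated 1 hr with compounds (up to 57.5 uM final), then stimulated with LPS (250 ng/mL final) plus ATP (1.25 mM final); secreted IL-1B measured by AlphaLISA after 16 hr, decreased signal indicating inhibition.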
MCF10A rereplic – A quantitative high throughput screen for small molecules that induce DNA re-replication in MCF 10a normal breast cells | MCF 10A DNA re-replication, Hoechst nuclear intensity, 48 h | Potency, µM (titrated, usually from 46.1 µM), for inactives: at the top dose activity, positive = re-replication, hits mostly activators | 350,000 tested, 2.9% active | AID 624296, 2012; note: potency is the fitted concentration of half-maximal effect; % of control where 0% means no effect; nearly all actives have a fitted effect of over 50% in size
PINK1 expr mod – A Quantitative High throughput Screen to Identify Chemical Modulators of PINK1 Expression. AID 624263, 2012. Potency, µM (highest dose often 76.6 µM), without a hit: at the top dose activation (PINK1 increase), usual class: activators. 410,000 tested, 0.2% active. PINK1 immunofluorescence, high-content cytometry, 24 h; active = well fitted activation curve with a large enough effect; inconclusive = small, poorly fitted or top-dose-only effect; cell line not stated here; note: potency is the fitted concentration of half-maximal effect; % of control where 0% means no effect; nearly all actives have a fitted effect of over 65% in size
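Decision-based qHTS: stable cells, 24 h exposure to five compound concentrations, CCCP as control. Fixed cells stained for PINK1 plus nuclear, mitochondrial and cell markers, cytometer read.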
ATXN2 expr inh – Primary qHTS for Inhibitors of ATXN expression; HEK-293 ATXN2-luciferase reporter, luminescence, 24 h; AID 1745845, 2022; 360,000 tested, 0.72% active; Potency, µM (top dose mostly 57 µM), for the others: at the highest dose activity change, negative = inhibition, hits mostly inhibitors; note: potency is the fitted concentration of half-maximal effect; % is set by controls: 0 for no effect and ±100 for the full control effect; nearly all actives have a fitted effect of over 55% in size
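ATXN2-luciferase reporter cells (luciferase flanked by upstream and downstream ATXN2 gene portions) were treated 24 h at 37 °C with compounds at up to 57 uM. SteadyGlo luminescence gave expression; GF-AFC fluorescence gave viability.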
ATXN viability – Viability Counterscreen for Primary qHTS for Inhibitors of ATXN expression | S2 cells (HEK-293 line with an ATXN2-luciferase reporter) viability, CellTiter-Fluor protease fluorescence, 24 h | Potency, µM (top dose mostly 56.7 µM), most hits filed as cytotoxic | 400,000 tested, 0.49% active | AID 651635, 2014; note: potency is the fitted concentration of half-maximal effect; nearly all actives have a fitted effect of over 40% in size
Numbers without * were called inactive; i = inactive; ? = inconclusive; / = not tested or not shown; [ ] = remark or other dose. Unless noted, calls come from the whole dose curve; as a rule, active = well fitted curve in the direction sought with a large enough effect; inconclusive = small, poorly fitted or top-dose-only effect, or another doubt; inactive = no such curve, though single readings can be large; an effect the other way counts as inactive or inconclusive.

SMILES	SW480 rereplic	IL1B secr inh	MCF10A rereplic	PINK1 expr mod	ATXN2 expr inh	ATXN viability
O=C(CSc1ncc2c(n1)-c1ccccc1N(Cc1ccc(F)cc1)S2(=O)=O)NCc1ccccc1	/	/	/	-0.7%	9.3%	i
Cc1occc1C(=O)N/N=C/C1=C(N2CCOCC2)C(=C\c2ccc(Cl)cc2Cl)/CC1	2.91µM*	-11.1	2.06µM*	31.6µM*	/	i
O=C(O)c1c(-c2ccccc2)oc2ccc(O)cc12	-7.0%	22.5	0.1%	1.0%	/	i
Cc1cccc(C)c1OCC(O)CN (configuration not stated)	0.0%	-59.1*	3.4%	-1.7%	-6.3%	i
CCOc1ccccc1C(=O)Nc1cc2c(cc1N1CCCC1)n(CC)c(=O)n2CC	-30.3%	-10.1	?	1.4%	/	14.1µM*
Cc1c(N(C)S(=O)(=O)c2ccc(Cl)c(C(=O)N3CCC(C(N)=O)CC3)c2)c(=O)n(-c2ccccc2)n1C	6.51µM*	32.8	8.3%	2.9%	3.4%	i
COC(=O)c1cccc(NC(=S)Nc2cccc(Cl)c2C)c1	0.7%	-7.3	-4.3%	3.2%	4.8%	i
CC(=O)c1sc(NC(=O)C2CC(=O)N(Cc3ccco3)C2)nc1-c1ccccc1 (configuration not stated)	?	-94.6*	11.0%	-1.5%	-12.9%	i
COc1ccc(S(N)(=O)=O)cc1C(=O)OCC(=O)N1c2ccccc2NC(=O)C1(C)C	-11.8%	4.3	-5.4%	-0.4%	7.4%	i
O=C(CCCN1C(=O)/C(=C/c2ccccc2)SC1=S)Nc1cccc(O)c1	16.5%	-52.3*	?	-0.9%	/	?
Cc1cc(-c2ccc(S(=O)(=O)Nc3ccccc3F)s2)on1	/	/	/	-1.1%	/	/
O=C(Nc1c(Cl)cccc1Cl)c1cc(-c2cccc(O)c2)on1	/	/	/	1.1%	-5.1%	?
CCOC(=O)c1c(NC(=O)c2ccccc2C)sc2c1CCCC2	/	/	/	1.7%	/	/
Cc1ccc(-n2c(=O)c3c(c4cc(C)ccc4n3C)n(CC(=O)Nc3ccc(F)cc3)c2=O)cc1	/	/	/	9.0%	-9.4%	i
COc1ccccc1CCNC(=O)c1ccc(NC(=O)N2CC(C)Sc3ccccc32)cc1 (configuration not stated)	/	/	/	-2.0%	-15.6%	?
COc1ccccc1NS(=O)(=O)c1cc(N2Cc3ccccc3C2=N)ccc1N1CCOCC1	9.3%	-95.9*	0.0%	0.5%	-16.3%	?
CS(=O)(=O)Nc1ccccc1C(=O)Nc1cccc(Cl)c1	7.9%	22.7	28.3%	2.8%[38.3 µM]	-6.0%	i
CN(Cc1ccco1)C(=O)c1ccc2c(c1)N(Cc1ccccc1F)C(=O)c1ccccc1S2	/	/	/	-1.0%	/	/
Cc1cccc(C)c1NC(=O)C(Cl)=C(Cl)Cl	?	-58.8*	23.7%	-1.3%	-24.4%[11.3 µM]	i
Cc1cc(-c2cccs2)c2c(N)c(C(=O)c3ccc4c(c3)OCO4)sc2n1	1.3µM*	-20.6	14.6µM*	?	-7.0%	/
Cc1cc(C)cc(C(=O)NCCc2csc(-c3ccc(C(F)(F)F)cc3)n2)c1	/	/	/	-0.6%	/	/
COc1ccc(-c2nc(CN3CCC(C(=O)NCCCOC(C)C)CC3)c(C)o2)cc1OC	/	/	/	1.8%	4.5%	i
O=C(CCCC(=O)N/N=C\c1ccccn1)N/N=C\c1ccccn1	-3.0%	0.0	9.2%	1.0%	2.6%	i
O=C(C1CCCN(S(=O)(=O)c2cccc3nsnc23)C1)N1CC=C(c2ccccc2)CC1 (configuration not stated)	0.2%	-54.8*	24.5%	0.9%	?	?
CCOC(=O)c1sc(NC(=O)c2ccc(Cl)s2)cc1C	-5.3%	?	?	7.0%	25.9%	i
OCCCCNCc1ccc(OCc2ccc(Cl)cc2Cl)cc1	3.0%	-100.6*	10.4%	-6.6%[38.3 µM]	25.1µM*	25.1µM*

Compound activity (PubChem BioAssay)
